# According to PubChem BioAssay (NCI):
# Compounds without any hit were thinned out: in the full panel of roughly 79,000, 15% have a hit. A number with no mark means an inactive call. No stated cut-off is given here; in the data, active means growth inhibition above about 70%; inactive means the rest.
# Test: NCI Yeast Anticancer Drug Screen. Data for the rad50 strain (AID 155);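 further: 0% = growth of vehicle-only cultures of the same strain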
# Conditions: S. cerevisiae rad50 strain growth inhibition; at 50.0 µM; hits give high values
# Method: Growth inhibition of yeast strains with defined genetic alterations is measured as a screen for potential anti-cancer activity. Selected strains with alterations in DNA damage repair or cell cycle control were exposed to compounds and growth inhibition was measured relative to vehicle treated controls. The strain used in this assay is rad50
row,SMILES,growth inhibition
1,Cc1ccc(C)c2c1CCC2=O,3.9%
2,NNc1ncccn1,6.45%
3,C=CC1=NC(C)(C)CC(C)O1 (stereo not given),8%
4,Cn1/c(=N\N=C\c2ccccc2OCCO)sc2ccccc21,-2.7%
5,CCOC(=O)c1ccc(NC(C)=O)o1,-10.3%
6,Oc1cc(O)c2c(c1)O[C@H](c1ccc(O)c(O)c1)[C@@H](O)C2,0.9%
7,COC1OC(COC(C)=O)C(OC(C)=O)C(OC(C)=O)C1OC(C)=O (stereo not given),10.7%
8,NC(CSSCC(N)C(=O)O)C(=O)O (stereo not given),-11.6%
9,CN(C)c1ccc2c(N(C)C)cc(N(C)C)nc2c1,-14.8%
10,c1ccc(-c2ccc3ccccc3c2)cc1,7.35%
11,CCOC(=O)C(=O)CC(=O)c1ccccc1,8.65%
12,CC(O)C(F)(F)C(F)(F)C(F)(F)F (stereo not given),7.8%
13,Cc1cc(NC(=O)c2ccccc2)c(Cl)cc1N,-26.4%
14,COc1ccc(C(=O)C(=O)c2ccccc2)cc1,26.6%
15,CCC(=O)Oc1c(C)cc(O)c2ccccc12,8.95%
16,O=CNCCc1ccccc1,7.25%
17,CCCCCCCCCCCCCCCCCCSC(=N)N,45.9%
18,Cc1c(Cl)cccc1N=C=S,-9.85%
19,CCC1CCC(C)NC1 (stereo not given),26.4%
20,COc1nc2ccccc2s1,18.6%

row,SMILES,growth inhibition
1,NC(CO)(CO)c1ccccc1,34.4%
2,O=C(Nc1ccccc1)c1ccco1,12.3%
3,O=C(c1ccccc1)c1ccc(-c2ccc(O)cc2)cc1,37.7%
4,O=[N+]([O-])c1c(O)c(CNCCCO)cc(CNCCCO)c1O,13.5%
5,O=S(=O)(OCCOS(=O)(=O)c1ccccc1)c1ccccc1,31.9%
6,COc1cc(OC)c2cc(C(=O)c3ccc(C#N)cc3)c(=O)oc2c1,17%
7,CCN1CCCC(N2c3ccccc3Sc3ccccc32)C1 (stereo not given),-9.15%
8,C[n+]1cc2cc3c(cc2c2ccccc21)OCO3,23.5%
9,O=C(CCl)Nc1ccccc1SCc1cc(Cl)cc2c1OCOC2,-5.7%
10,O=S1(=O)c2ccccc2Oc2ccccc21,-26.2%
11,COc1ccc(C)cc1NC(=O)SC(C)C,-9.75%
12,Nc1ncc([N+](=O)[O-])cn1,1.9%
13,CCCCOC(=O)c1ccc(NC(=O)CCl)cc1,28.6%
14,CC(=O)c1cccc(NS(=O)(=O)c2ccc(C)cc2)c1,-4.85%
15,c1ccc(Nc2ccccn2)nc1,-10.2%
16,CN(C)CCOC(=O)Nc1ccc(Cc2ccc(NC(=O)OCCN(C)C)cc2)cc1,-2.1%
17,CSc1cnc2ccccc2n1,5.55%
18,CCOC(=O)C1(N)CCCCC1,10.3%
19,Cc1ccc([N+](=O)[O-])c(C)n1,19.1%
20,C=CC(C)(C)n1cc(C2=C(O)C(=O)C(c3cn(C(C)(C)C=C)c4ccccc34)=C(O)C2=O)c2ccccc21,-1.6%
